In PubChem BioAssay AID588849 (Broad Institute, 2011):
Results with a measured potency or affinity are listed apart. Active and inactive are the calls of the source. No rule for the calls is given here.

molecular target: CAAX prenyl protease 2 (Homo sapiens) (UniProt Q9Y256); assay: inhibition of Ras-converting CAAX protease Rce1 – biochemical, yeast membranes, quenched-peptide fluorescence, cherry-pick, dose response (AID 588849); details: yeast membrane fractions expressing human Rce1, quenched-peptide fluorescence, 4 h; series mostly up to 10 µM
Sequence (Q9Y256 whole entry, looked up): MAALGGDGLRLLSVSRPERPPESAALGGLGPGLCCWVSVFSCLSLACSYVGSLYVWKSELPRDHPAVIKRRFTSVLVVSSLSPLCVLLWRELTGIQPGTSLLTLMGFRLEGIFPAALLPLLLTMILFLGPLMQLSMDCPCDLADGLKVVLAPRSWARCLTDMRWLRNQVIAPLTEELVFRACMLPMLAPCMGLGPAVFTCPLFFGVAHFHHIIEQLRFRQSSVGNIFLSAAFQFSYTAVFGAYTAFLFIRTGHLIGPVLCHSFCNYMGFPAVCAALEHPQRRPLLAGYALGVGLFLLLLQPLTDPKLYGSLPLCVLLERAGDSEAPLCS

outcome, inactive:
Cc1ccc(SCc2c(C(=O)N/N=C/c3ccccc3)nnn2-c2nonc2N)cc1
CCSCCOC(=O)C1=C(C)NC(=O)NC1c1ccccc1 (stereo not drawn)
COC(C/C=C/[C@H](O)[C@H](C)OCc1ccccc1)OC
CCCCNC(=S)NNC(=O)CCn1cc(C)cn1
Nc1nc2c(ncn2COC(CO)CO)c(=O)[nH]1
CC(=O)c1c(O)cc(O)c(C(C)=O)c1O
COc1ccc(C2c3c(ncn(CCN4CCOCC4)c3=N)Oc3ccc4ccccc4c32)cc1 (stereo not drawn)
COC(C[C@@H](O)C[C@H](O)[C@H](C)OCc1ccccc1)OC
CN(C)CCNc1ncnc2oc(-c3ccccc3)c(-c3ccccc3)c12
CCN(CC)Cc1c(O)ccc2c(=O)c(-c3ccccc3OC)coc12
O=C1CN(C(=O)NCC(=O)N2CCCC2)c2ccccc2N1
Cc1c(Cl)c([N+](=O)[O-])nn1CC(=O)N1CCCc2ccccc21
O=C(NCCc1cccnc1)c1cc(COc2ccc(F)cc2Cl)on1
Cc1ccc(-c2cc(C)nc3nc(N)nn23)cc1
O=C(COc1ncnc2cc([N+](=O)[O-])ccc12)NC(=O)NC1CCCCC1
CN(C)CCN(C(=O)c1ccc2ccccc2c1)c1nc2ccc(Br)cc2s1
COC(=O)c1ccccc1NC(=O)NCc1cccnc1
CC(=O)NC(Cc1c[nH]c2ccccc12)C(=O)O (stereo not drawn)
c1ccc(CNc2nc(N3CCN(Cc4ccccc4)CC3)nc3ccccc23)cc1
CC(C)[C@H](NC(=O)OCc1ccccc1)C(=O)OCC(=O)Nc1c(F)cccc1F
NC(=NCCCCCCN=C(N)/N=C(\N)Nc1ccc(Cl)cc1)/N=C(\N)Nc1ccc(Cl)cc1
Nc1nonc1-n1nnc(C(=O)N/N=C/c2cccc(Cl)c2)c1CSc1ccc(Cl)cc1
COc1cc(-c2nc3ccccn3c2/N=C/c2cccc(OC)c2O)ccc1O
CC(Cc1cccs1)NC(=O)Nc1ccc([N+](=O)[O-])cc1 (stereo not drawn)
COCCN1C(=O)/C(=C/c2ccc(Oc3ccc([N+](=O)[O-])cn3)c(OC)c2)SC1=Nc1ccccc1
Cc1cc(C)cc(Nc2nc(-c3ccc(S(=O)(=O)N4CCCC4)cc3)cs2)c1
CCCCCCCCCC[N+](C)(C)CC/C=C1/c2ccccc2Sc2ccc(Cl)cc21
O=C(C(Cc1ccccc1)N1C(=O)c2ccccc2C1=O)N1c2ccccc2CCc2ccccc21 (stereo not drawn)
O=C(CSc1nc2ccccc2s1)N1N=C(c2cccs2)CC1c1ccc(F)cc1 (stereo not drawn)
COc1ccc(C)cc1NC(=O)CCC(=O)Nc1ccc2nc(N3CCN(C)CC3)cc(C)c2c1
O=C(NCCc1c[nH]c2ccccc12)OCCSS(=O)(=O)O
CCCCCCSc1cc(-c2nc3cc(C)ccn3c2NCCCC)ccc1OC
CN1CCN(Cc2c(C(=O)N/N=C/c3cccc(Br)c3)nnn2-c2nonc2N)CC1
COc1cc(C(=O)OCC(=O)Nc2ccc(SC(F)F)cc2)cc(OC)c1OC
COc1cccc(/C=N/NC(=O)c2nnn(-c3nonc3N)c2C(C)C)c1OCc1ccc(F)cc1
O=C(O)CCC(=O)c1ccc(-c2ccccc2)cc1
COc1ccc(CSc2ccc(-c3nc4ccccn4c3NCc3ccccc3)cc2OC)cc1
CCOc1ccc(C2C(C(=O)OC)=CN(C(C)c3ccccc3)C=C2C(=O)OC)cc1 (stereo not drawn)
